The list is not random: actives were taken first. Their share in the collection is about 3%.
SENP8 block-1 – SENP8 protease inhibition; inhibition, % at 10 µM; Q96LD8; 330,000 tested, 1.2% active; purified SENP8, Z-RLRGG-aminoluciferin cleavage, luminescence; AID 2540; in the data active = inhibition above about 50%
SENP8 block-2 – inhibitors of human SENP8 protease; Q96LD8; recombinant SENP8, Nedd8 substrate fluorescence; inhibition, % at 20 µM; 360,000 tested, 0.64% active; AID 602440; in the data active = inhibition mostly above about 40%, no sharp cut-off; inactive = mostly below about 27%
SENP6 inh – inhibitors of human SENP6 protease; Q9GZR1; Recombinant SENP6 catalytic domain, aminoluciferin luminescence; inhibition, % at 10 µM; 330,000 tested, 1.8% active; AID 2599;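 active = inhibition above about 50% at the single tested dose, limit read from the data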;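 note: plate controls were DMSO wells with enzyme for no effect and DMSO wells lacking enzyme for full effect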
Target sequence (Q9GZR1 628-1112 limits assumed): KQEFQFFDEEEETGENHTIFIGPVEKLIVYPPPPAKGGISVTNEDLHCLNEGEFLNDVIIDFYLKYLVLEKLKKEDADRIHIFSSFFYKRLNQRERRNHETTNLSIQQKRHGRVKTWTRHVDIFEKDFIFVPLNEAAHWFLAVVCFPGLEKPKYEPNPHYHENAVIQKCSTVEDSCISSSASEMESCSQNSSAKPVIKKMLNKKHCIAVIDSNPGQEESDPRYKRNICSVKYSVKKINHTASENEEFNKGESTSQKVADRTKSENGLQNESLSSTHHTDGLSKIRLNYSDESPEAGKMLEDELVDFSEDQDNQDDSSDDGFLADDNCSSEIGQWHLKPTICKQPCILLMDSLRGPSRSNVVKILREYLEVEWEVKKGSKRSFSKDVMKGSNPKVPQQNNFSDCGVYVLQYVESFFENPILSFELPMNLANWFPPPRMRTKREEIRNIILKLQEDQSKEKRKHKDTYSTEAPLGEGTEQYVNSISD
TRAIL sens C8 – sensitizes caspase-8 expressing cells to TRAIL | NB7+C8 cells + TRAIL, ATPlite viability luminescence | AID 624354 | inhibition (viability loss, TRAIL sensitization), % at 10 µM | 360,000 tested, 1% active;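 active = compounds causing at least 50% loss of cell viability in the single-dose screen, relative to plate controls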
SENP7 block – inhibitors of human SENP7 protease. 330,000 tested, 1.5% active. recombinant SENP7, Z-RLRGG-aminoluciferin luminescence, 40 min. inhibition, % at 5 µM. Q9BQF6. AID 434973;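 active = inhibition above about 50% at the single test dose, limit read from the data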;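 note: plate controls were DMSO with enzyme for no effect and no enzyme buffer wells for full effect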
PPC-1+TRAIL kill – compounds killing PPC-1 cancer cells with TRAIL present (potentiator screen, no TRAIL-free arm); 220,000 tested, 0.41% active; AID 1443; cell killing (% activity), % at 4 µM or 5 µM; PPC-1 cells + TRAIL, ATPLite viability luminescence;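 active = cell killing above 50% in the first pass at 4 µM, then a duplicate retest at 5 µM averaging 50% or more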;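 note: plate controls were cells with TRAIL plus DMSO for no effect and medium-only wells lacking cells for full effect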
SENP8 conf – human SENP8 inhibition, confirmed. shares compounds with SENP7 block. Recombinant SENP8, Z-RLRGG-aminoluciferin luminescence, 60 min. inhibition, % at 12.5 µM. 6,200 tested, 40% active. AID 488912;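 active = mean inhibition across replicates above about 50%, limit read from the data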
SENP6 confirm – confirmation of human SENP6 protease inhibitors. 6,200 tested, 58% active. shares compounds with SENP7 block. inhibition, % at 12.5 µM. recombinant SENP6, Z-RLRGG-aminoluciferin luminescence. AID 488915
SENP7 conf – human SENP7 inhibition, confirmed. shares compounds with SENP7 block. recombinant SENP7, Z-RLRGG-aminoluciferin luminescence, 40 min. inhibition, % at 12.5 µM. 6,200 tested, 69% active. AID 488917
Casp3 SENP sel – inhibits human caspase-3 in SENP selectivity test; shares compounds with SENP7 block; purified caspase-3, Z-DEVD-aminoluciferin luminescence, 60 min; inhibition, % at 12.5 µM; 6,200 tested, 60% active; AID 488918;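 active = mean inhibition above about 50%, limit read from the data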;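 note: plate controls were enzyme with DMSO for no effect and wells without caspase-3 for full effect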
SENP luc ctr – counter-screen for SENP inhibitors: luminescence interference. inhibition, % at 12.5 µM. Pre-incubated SENP8/Z-RLRGG-aminoluciferin, luciferase luminescence interference. AID 488919. 6,200 tested, 39% active. shares compounds with SENP7 block;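 active = mean inhibition above about 50% when retested at one dose, limit read from the data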;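 note: plate controls were DMSO wells with completed reaction for no effect and substrate without enzyme for full effect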
Numbers without * were called inactive; nt = no result shown.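 Rule for the calls, unless noted: active = mean inhibition above about 50% in the one-dose retest (limit read from the data); inactive = the rest.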

SMILES | SENP8 block-1 | SENP8 block-2 | SENP6 inh | TRAIL sens C8 | SENP7 block | PPC-1+TRAIL kill | SENP8 conf | SENP6 confirm | SENP7 conf | Casp3 SENP sel | SENP luc ctr
COc1cccc(C(C(=O)NCc2ccccc2)N2CCN(c3ccccc3F)CC2)c1OC (stereo not given) | nt | 18.5 | nt | 13.0 | nt | nt | nt | nt | nt | nt | nt
CCCN(CC1CC1)c1nc(N)c2c(N)nc(OC)cc2c1C#N | 80.1* | -499.1 | 81.7* | 11.2 | 3.6 | 0.1 | 7.2 | 11.9 | 2.0 | -5.3 | -15.7
Clc1ccccc1/C=N/NC1=Nc2cccc3cccc1c23 | -22.5 | 17.7 | 2.0 | 39.5 | 20.6 | 33.4 | nt | nt | nt | nt | nt
O=C(Nc1scc(-c2ccccc2)c1C(=O)O)c1ccccc1F | 68.0* | -45.3 | 74.7* | 7.9 | 15.2 | nt | 82.2* | 78.7* | 90.2* | 85.1* | 79.8*
Oc1[nH]c2ccccc2c1N=Nc1ccccc1 | 73.2* | 49.5* | 87.9* | -0.3 | 80.4* | 5.4 | 39.8 | 72.7* | 93.9* | 62.1* | 7.0
COc1ccccc1N1C(=O)c2cccc3cccc(c23)C1=O | -5.8 | 12.6 | -27.5 | -15.8 | 7.6 | nt | nt | nt | nt | nt | nt
O=C(/C=C/c1ccccc1Br)c1ccc2c(c1)OCO2 | 91.4* | 13.7 | 94.1* | -18.2 | 91.6* | nt | 72.1* | 73.8* | 63.5* | 59.8* | 53.7*
CSc1ccc(/C=N/NC(=O)c2sccc2C)cc1 | 92.3* | -158.3 | 94.3* | 26.6 | 100.4* | 30.1 | 13.8 | 60.6* | 101.3* | 62.8* | -5.0
COc1ccc(N=Nc2ccc3ccccc3c2)c(O)c1 | 19.2 | 27.3 | 98.1* | 47.4 | 97.6* | nt | 43.2 | 39.7 | 26.1 | 40.6 | -0.9
O=C(Nc1ccc2c(c1)OCO2)c1ccc(Br)o1 | 58.0* | 10.5 | 64.6* | 14.7 | 7.1 | 35.7 | 10.5 | 65.4* | 89.9* | 82.4* | 67.1*
O=C(O)c1ccc(-c2noc(-c3cccc(F)c3)n2)cc1 | 95.1* | 7.5 | 97.2* | 17.5 | 95.8* | nt | 98.1* | 98.6* | 101.3* | 97.2* | 95.0*
O=[N+]([O-])c1ccc(COn2nnc3ccccc32)cc1 | -13.4 | 14.1 | 14.6 | 4.0 | -0.7 | 17.3 | nt | nt | nt | nt | nt
S=C(c1ccc(OCc2ccccc2)cc1)N1CCCC1 | 46.9 | 16.2 | 59.7* | -1.4 | 61.2* | nt | 41.5 | 36.7 | 54.8* | 26.6 | 26.4
CCCc1ccc(-c2cc(C(=O)NN3CCOCC3)c3ccccc3n2)cc1 | 1.8 | -5.7 | -1.9 | 43.8 | 1.2 | 29.2 | nt | nt | nt | nt | nt
CCOC(=O)Nc1ccc(S(=O)(=O)N2CCOCC2)cc1 | -9.6 | 14.3 | -16.8 | -14.3 | -6.0 | 13.3 | nt | nt | nt | nt | nt
COc1ccc(NC(=O)Nc2cccc(OC)c2)cc1 | 28.5 | 5.5 | 35.5 | 17.3 | -8.8 | nt | nt | nt | nt | nt | nt
O=C(c1cc(-c2ccc(Br)cc2)on1)N1CCOCC1 | 27.2 | 15.8 | 52.5* | 37.7 | 34.2 | nt | 24.8 | 45.6 | 21.4 | 35.4 | 2.3
C(=N\Nc1nc2ccccc2s1)/c1ccco1 | 82.9* | -8.9 | 92.9* | 24.6 | 89.9* | 36.6 | 81.9* | 81.6* | 96.8* | 82.6* | 71.9*
O=C(Nc1ccc2c(c1)OCO2)c1ccccn1 | 52.7* | 12.3 | 65.6* | 16.3 | 57.1* | nt | 71.3* | 71.0* | 88.1* | 88.7* | 73.2*
COC(=O)[C@]12C(=O)NC[C@H](CN1c1ccc(Cl)c(C)c1)N2C | 6.3 | 21.2 | -9.3 | -1.9 | 99.8* | nt | -29.7 | -17.6 | -11.1 | -11.7 | -9.3
O=C(Nc1cccc([N+](=O)[O-])c1)NN1CCCCCC1 | nt | 8.4 | nt | -2.8 | nt | nt | nt | nt | nt | nt | nt
Nc1cc2c(cc1Cl)-c1ccc(Cl)cc1C2 | nt | -49.6 | nt | -1.8 | nt | nt | nt | nt | nt | nt | nt
